Source: PubChem BioAssay
Gal4-VP16 FLuc: Gal4-VP16 reporter inhibition counter-screen | Drosophila S2 Gal4-VP16 UAS-luciferase, luminescence, 20 h | hit rate 3.5% among 310,000 | AID 2546 | Potency, µM (top dose mostly 53.6 µM), for inactives: at the top dose activity, negative = inhibition, most hits filed as inhibitors;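 further: Gal4-VP16 expression switched on by copper sulfate through the metallothionein promoter; nearly all actives have a fitted effect of over 50% in size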
B2AR arrestin: recruits beta-arrestin to the human beta2-adrenergic receptor; AID 492947; hit rate 0.02% among 330,000; Potency, µM (series often up to 46.1 µM), for the others: top-dose activation, most hits filed as activators; P07550; beta-arrestin recruitment to beta2AR, cell-based reporter;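 further: 0% = DMSO controls and full agonism = EC100 isoproterenol or metaproterenol; nearly all actives have a fitted effect of over 65% in size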
NPSR antagonist: neuropeptide S receptor (human) antagonism, cAMP; Potency, µM (series often up to 38.3 µM), for the others: top-dose activity change, negative = inhibition, actives largely listed as inhibitors; hit rate 1% among 220,000; AID 1461; Q6W5P4; CHO-NPSR cells, cAMP TR-FRET, antagonist mode; further: nearly all actives have a fitted effect of over 50% in size
Target sequence (Q6W5P4 whole entry, looked up): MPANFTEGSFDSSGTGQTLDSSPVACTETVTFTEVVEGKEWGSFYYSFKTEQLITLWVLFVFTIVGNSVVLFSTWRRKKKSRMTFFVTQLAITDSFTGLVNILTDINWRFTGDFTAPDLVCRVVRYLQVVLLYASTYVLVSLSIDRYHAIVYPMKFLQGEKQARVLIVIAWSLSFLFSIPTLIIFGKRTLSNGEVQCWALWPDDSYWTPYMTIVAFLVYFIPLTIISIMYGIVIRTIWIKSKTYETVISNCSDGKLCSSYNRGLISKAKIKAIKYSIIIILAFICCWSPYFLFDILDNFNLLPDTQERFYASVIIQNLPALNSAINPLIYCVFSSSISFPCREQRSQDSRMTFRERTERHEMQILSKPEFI
RORgamma inh: ROR gamma (mouse) transcription inhibition | hit rate 5.4% among 310,000 | Drosophila S2 Gal4-RORgamma UAS-luciferase reporter, 20 h | P51450 | AID 2551 | Potency, µM (highest dose often 53.6 µM), for inactives: at the highest dose activity change, negative = inhibition, actives largely listed as inhibitors; further: nearly all actives have a fitted effect of over 60% in size
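ROR gamma transcriptional activity was tracked as Gal4-UAS luciferase output in stably transfected Drosophila Schneider cells, with compound added 1 hr before 700 uM copper sulfate induction and a 20 hr ambient-temperature incubation.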
* marks the source's active call; other numbers are inactive results; ? = inconclusive; . = no result given; [ ] = dose if it differs, or a comment. A selection: hits, their analogues and other compounds. The true share with any hit is near 5.7%. The call rests on the fitted dose curve; in most records, active means well fitted curve in the direction sought with a large enough effect; inconclusive means small, poorly fitted or top-dose-only effect, or another doubt; inactive means no such curve, though single readings can be large; an effect the other way counts as inactive or inconclusive. Unless noted, on the % scale 0 is the no-effect control and ±100 the full control effect; potency means the concentration at half of the fitted maximal effect.

SMILES | Gal4-VP16 FLuc | B2AR arrestin | NPSR antagonist | RORgamma inh
COc1ccc(NC(=O)N(C)C[C@H]2Oc3ccc(NC(=O)Cn4cnnn4)cc3C(=O)N([C@H](C)CO)C[C@@H]2C)cc1 | . | 0% | . | .
CC(=O)c1ccc(OCCCC(=O)Nc2ccc(S(=O)(=O)N3CCOCC3)cc2)cc1 | . | 0% | . | .
COc1ccc(C(=O)NCc2nnc(SCC(=O)N3CCCC3)o2)cc1OC | -3% | -1% | . | 10%
c1c2c(cc3sc(N4CCCCC4)nc13)OCO2 | 11µM* | -1% | -9%[46.1 µM] | 10µM*
O=C1c2ccccc2NC(c2ccc(-c3ccc(Br)cc3)o2)N1O (centres undefined) | ? | 0% | 27%[46.1 µM] | 7.1µM*
COc1ccc(-c2nc3ccccn3c2NCc2ccc3c(c2)OCO3)cc1 | -23% | 0% | -2%[46.1 µM] | ?
c1ccn2cc(-c3ccc4c(c3)OCCO4)nc2c1 | ? | 0% | -4% | 3.5µM*
CCc1ccc(NC(=O)CSc2nc3nc(C)cc(C)n3n2)cc1 | 1.1µM* | 0% | . | 36%
COc1cc2c(cc1C1NC(=S)NC(C)=C1C(N)=O)CCCC2 (centres undefined) | -2% | 0% | 11% | 2.8µM*
CCOc1ccc(NC(=S)NCCN2CCN(Cc3ccccc3)CC2)cc1 | ? | 0% | -28% | 11µM*
CCN(CC)S(=O)(=O)c1ccc(C(=O)Nc2nnc(COC)o2)cc1 | 16µM* | 0% | -1% | 3.5µM*
Cc1ccsc1C(=O)NNC(=O)c1csc(N2CCOCC2)n1 | . | 0% | . | .
COC(=O)c1ccc(C(=O)OC)c(NC(=S)N2CCCC(C)C2)c1 (centres undefined) | 7% | -1% | 1% | 7.9µM*
COc1ccc(Br)cc1C(=O)NCc1cccnc1 | -6% | -1% | 16%[46.1 µM] | 5%
S=C(NCCc1ccncc1)Nc1ccccc1 | -1% | 0% | 13% | -16%
O=C(Nc1cc(S(=O)(=O)N2CCCCC2)ccc1Oc1ccccc1)C1=COCCO1 | -10% | 0% | . | ?
FC(F)(F)c1ccc(-c2nc(=S)[nH][nH]2)cc1 | -13% | -1% | 14% | 2.5µM*
BrC(=C\c1ccccc1)/C=N/n1cnnc1 | ? | 0% | -29% | 7.1µM*
O=C(NCCCN1CCCC1=O)C(=O)NCC1OCCN1S(=O)(=O)c1ccc(Cl)cc1 (centres undefined) | 4% | 0% | . | 2%
Cc1c(NC(=S)N/N=C/c2ccc(N(C)C)cc2)c(=O)n(-c2ccccc2)n1C | ? | -3% | -3% | 18µM*
C=CCOc1c(CNc2ccc(S(N)(=O)=O)cc2)cccc1OC | -4% | 0% | -7%[46.1 µM] | 28%
CC[n+]1c(/C=C2/C=C(C)CC(C)C2)sc2ccccc21 (centres undefined) | -23% | 1% | -29% | -15%
Cc1ccccc1-n1c(C)nc2ccccc21 | 7%[0.365 µM] | 0% | -8%[46.1 µM] | 11µM*
Cc1nc(-c2cccnc2)sc1C(=O)N/N=C/c1ccccc1Cl | 0% | -1% | -3% | 3%
COc1cc(/C=N/NC(=S)Nc2cccc(S(=O)(=O)N(C)C)c2)ccc1O | 3.5µM* | 0% | 3% | 3.5µM*
SMILES | Gal4-VP16 FLuc | B2AR arrestin | NPSR antagonist | RORgamma inh
Cc1ccccc1-c1nc(-c2ccccn2)no1 | 7.9µM* | 0% | -6% | 7.1µM*
CC1CC=CC2C1C(=O)N(Cc1ccccc1)C2c1ccc(F)c(/C=C/c2ccccc2)c1 (centres undefined) | 6% | . | . | 2%
CCOC(=O)CCNC(=O)c1ccc2nc(C3CCCCC3)oc2c1 | -5% | -3% | . | ?
O=Cc1ccc(-c2nc3ccccc3s2)o1 | 7.9µM* | 0% | -28% | 4.5µM*
Cc1cc(C)n(CCC(=O)N2CCc3ccccc32)n1 | -6% | 0% | . | -23%
CSc1ccccc1NC(=O)c1ccc(N2CC3CC(C2)c2cccc(=O)n2C3)c(NC(=O)c2cccnc2)c1 (centres undefined) | -8% | 0% | . | 4%
c1cncc(CSc2nnc(-c3cccnc3)n2Cc2ccco2)c1 | 0% | 0% | 7%[46.1 µM] | 5%
COc1cc(O)c(CCC(=O)c2ccc(OC)c(OC)c2)c(OC)c1 | -8% | -1% | . | 23%
O=C(CSc1ccc2nnc(CCNS(=O)(=O)c3ccccc3)n2n1)Nc1nc2ccccc2s1 | -3% | 0% | 9% | ?
CCOC(=O)N=Nc1c2ccccc2c2nc3no[nH]c3nc12 | 4µM* | -1% | 6.3µM* | 0.35µM*
O=C(O)c1ccccc1-c1c2ccc(=O)cc-2oc2cc(O)ccc12 | 2% | . | . | 4%
